The values below come from PubChem BioAssay (NCATS).

Records with an inconclusive call do not appear. Active and inactive are the calls of the source. Unless noted, calls follow the shape of the dose curve; as a rule, active = well fitted curve in the direction sought with a large enough effect; inconclusive = small, poorly fitted or top-dose-only effect, or another doubt; inactive = no such curve, though single readings can be large; an effect the other way counts as inactive or inconclusive.

The target in test [1] is Estrogen receptor (Homo sapiens) (UniProt P03372). In words: qHTS assay for small molecule antagonists of estrogen receptor alpha signaling (AID 588513; active = well fitted curve in the direction sought with a large enough effect in the signal ratio, with a control signal flat, not every such curve was filed as active; the % refers to the signal ratio; also: % is scaled to controls: 0 for no effect and ±100 for the full control effect). The procedure, abridged:
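Cells were plated at 5000/well and incubated 4 h at 37 C. Compounds were added as 1:2 dilution series, duplicates. 17-beta-estradiol (0.5nM final) was added for 18 h before CCF4 detection.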

For test [2] the target is unchanged. Nature of the test: qHTS assay for small molecule agonists of estrogen receptor alpha signaling (AID 588514; calls by dose curve;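 also: 0% = vehicle only and 100% = reference agonist; nearly all actives have a fitted effect of over 70% in size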). The procedure, abridged: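 Cells were plated at 5000/well, incubated 4 hrs at 37 C, dosed with compound titration series, incubated 18 hrs at 37 C, loaded with CCF4 dye for 2 hrs at RT, then fluorescence was read.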
In test [3] the target is Glucocorticoid receptor (Homo sapiens) (UniProt P04150). In words: qHTS assay for small molecule agonists of glucocorticoid receptor signaling (AID 588532; active = well fitted curve in the direction sought with a large enough effect in the signal ratio, with a control signal flat; the % refers to the signal ratio;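 also: 100% = dexamethasone at 0.1 µM and 0% = DMSO only wells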). Conditions: HeLa MMTV-bla, beta-lactamase ratio, agonist, 18 h; stronger effect = higher value; percent of dexamethasone control, DMSO zero. The essentials:
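Titration series, up to 92 uM, applied to GRE-bla HeLa cells for 18 h at 37 C. Detection by CCF4 FRET substrate after 2 h at RT.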

Test [4] shares this target. In words: qHTS assay for small molecule antagonists of glucocorticoid receptor signaling (AID 588533; active = well fitted inhibition curve with a large enough effect in the signal ratio, with a control signal flat, not every such curve was filed as active; the % refers to the signal ratio;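 also: cells stimulated with 2 nM dexamethasone as agonist; % is scaled to controls: 0 for no effect and ±100 for the full control effect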). The essentials: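 Antagonist-mode qHTS: compound titrations added to GRE-bla HeLa cells, then dexamethasone 2 nM final; 18 h, 37 C. CCF4 FRET fluorescence normalized to dexamethasone and DMSO; IC50 from Hill fit.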
Test [5] is described as follows: qHTS assay for small molecule agonists of retinoid X receptor alpha signaling (AID 588544; calls by dose curve;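 as to activation: 0% = DMSO basal wells and 100% = reference agonist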). To be noted: HEK293T RXRa-UAS-bla, beta-lactamase reporter, 18 h; 530 nm emission.
The target of test [6] is Retinoic acid receptor RXR-alpha (Homo sapiens) (UniProt P19793). The test is described as above.
The nature of test [7]: qHTS assay for small molecule antagonists of retinoid X receptor alpha signaling (AID 588546; active = well fitted inhibition curve with a large enough effect in the signal ratio, with a control signal flat, not every such curve was filed as active; the % refers to the signal ratio;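 also: cells stimulated with 9-cis-retinoic acid as agonist; % is scaled to controls: 0 for no effect and ±100 for the full control effect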). Conditions: HEK293T RXRa-UAS-bla, beta-lactamase ratio, antagonist mode; measured here: W530 green channel, cytotoxicity proxy. The procedure, abridged:
(§1)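 Beta-lactamase reporter inhibition, read as CCF4 fluorescence ratio (ex 405, em 460/530 nm) after 2 h at RT. HEK293T UAS-bla cells, 2500/well, were stimulated with 9-cis-RA at 500 or 100 nM final alongside test compound for 18 h at 37 C.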

The nature of test [8]: qHTS assay for small molecule activators of the nuclear factor-kappa B (NF-kB) signaling pathway (AID 651749; active = well fitted activation curve with a large enough effect in the signal ratio; the % refers to the signal ratio; also: series mostly up to about 77 µM; % of control where 0% means no effect). Conditions: NF-kB-bla ME-180 cells, beta-lactamase FRET ratio, 16 h; activation: stronger effect = higher value. The procedure, abridged:
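Screening used 2,000 ME-180 reporter cells per well exposed to pinned compound (23 nL) or DMSO; after 16 hr at 37C, beta-lactamase expression under NF-kB control was assessed through FRET.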

A short description of test [9]: qHTS assay for environmental chemicals that activate the Aryl hydrocarbon Receptor (AhR) signaling pathway (AID 651777). Also: % of control where 0% means no effect; nearly all actives have a fitted effect of over 15% in size. To be noted: 1A2-DRE human hepatoma cells, luciferase, 24 h; activation: stronger effect = higher value. The procedure, abridged:
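Concentration–response screening used 1,200 1A2-DRE cells per well, 24 hr compound exposure (37 C, 5% CO2), and One-Glo luminescence as the AhR-driven CYP1A2 reporter signal.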

Test [10] addresses Peroxisome proliferator-activated receptor alpha (Homo sapiens) (UniProt Q07869). Nature of the test: qHTS assay for small molecule agonists of the peroxisome proliferator-activated receptor alpha (PPARalpha) signaling pathway (AID 651778). Also: % of control where 0% means no effect. Conditions: PathHunter PPARalpha complementation, chemiluminescence, 6 h; max response: stronger effect = higher value. The essentials:
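Cells plated at 2,000/well and held overnight at 37 C, 5% CO2, then compound added by pin tool for 6 hr; after PathHunter detection reagent and 60 min at room temperature, chemiluminescence from enzyme complementation was read.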

Test [11] is described as follows: qHTS assay for small molecule agonists of the antioxidant response element (ARE) signaling pathway measured by Nrf2-dependant transcriptional activity - cell viability counter screen (AID 720653; active = well fitted curve in the direction sought with a large enough effect in the repeat runs; an effect the other way counts as inactive or inconclusive; also: % is scaled to controls: 0 for no effect and ±100 for the full control effect). Conditions: ARE-bla HepG2 viability, CellTiter-Glo ATP luminescence, 16 h; max response: stronger effect = lower value. The essentials:
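ARE-bla HepG2 cells (2,000/well) rested 5 hrs at 37C/5% CO2, then exposed to compounds in DMSO for 16 hrs. Viability was read in the same wells as intracellular ATP by luminescence, 30 min at room temperature after reagent addition.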

Test [12] can be described thus: qHTS assay for cell viability of HEK293 cells (AID 743288). Also: % is scaled to controls: 0 for no effect and ±100 for the full control effect; nearly all actives have a fitted effect of over 50% in size. To be noted: ATP luminescence (CellTiter-Glo), 18 h; max response: stronger effect = lower value. The procedure, abridged:
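The Tox21 protocol used parental HEK293 cells treated for 18 h at 37 C with compounds delivered by pintool; ATP-coupled luminescence after 30 min at room temperature gave viability.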

Test [13] can be described thus: qHTS assay for cell viability of the p53RE-bla HCT-116 cell line (AID 743292). Also: % is scaled to controls: 0 for no effect and ±100 for the full control effect; nearly all actives have a fitted effect of over 55% in size. The essentials:
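Compound-exposed HCT-116 (p53RE-bla) cells, 4,000 per well, were kept 16 h at 37 C following a 5 h preincubation. Cell number was estimated from total ATP by CellTiter-Glo luminescence read after 30 min at room temperature.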

In test [14] the target is Nuclear receptor subfamily 1 group I member 2 (Rattus norvegicus) (UniProt Q9R1A7). In words: qHTS assay for small molecule activators of the rat pregnane X receptor (rPXR) signaling pathway (AID 651751; call rule not given here; also: 0% is about no effect). To be noted: rPXR reporter cells, luciferase (One-Glo), 24 h.
A short description of test [15]: qHTS assay for small molecule activators of the human pregnane X receptor (PXR) signaling pathway (AID 720659; call rule not given here; also: 0% is about no effect).
Test [16] is described as follows: qHTS assay for small molecule antagonists of peroxisome proliferator-activated receptor delta signaling (AID 588535; active = well fitted inhibition curve with a large enough effect in the signal ratio, with a control signal flat, not every such curve was filed as active; the % refers to the signal ratio;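 as to max response: cells co-treated with a PPAR-delta agonist as stimulator during compound exposure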). Conditions: HEK293T PPARd-UAS-bla, beta-lactamase FRET ratio, 18 h; 460 nm channel. The essentials:
(§2)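 Reporter: UAS-bla under PPAR-delta response element, HEK293T host. Medium: 2% charcoal/dextran FBS. Dosing: titration, 18 hrs, 37 C. Detection: CCF4, 2 hrs RT, 405 ex/460 and 530 em.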

Test [17] addresses Peroxisome proliferator-activated receptor delta (Homo sapiens) (UniProt Q03181). The test is described as above. The essentials:
as §2

In test [18] the target is Thyroid hormone receptor beta (Homo sapiens) (UniProt P10828). In words: qHTS assay for small molecule agonists of thyroid hormone receptor beta signaling (AID 588545; calls by dose curve;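 also: 0% = DMSO only and 100% = 10 nM T3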). The procedure, abridged: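 Stimulation of a TR-driven beta-lactamase reporter was quantified in GripTite HEK 293 cells. Compound series ran for 18 hrs; curves were normalized to T3 and DMSO controls and fitted to yield EC50.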

Test [19] deals with Retinoic acid receptor RXR-alpha (Homo sapiens) (UniProt P19793). Nature of the test: qHTS assay for small molecule antagonists of retinoid X receptor alpha signaling (AID 588546).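 Also: cells stimulated with 9-cis-retinoic acid as agonist; % is scaled to controls: 0 for no effect and ±100 for the full control effect.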 Conditions: HEK293T RXRa-UAS-bla, beta-lactamase ratio, antagonist mode. The procedure, abridged:
as §1

Test [20] in a line: qHTS assay for small molecule agonists of the antioxidant response element (ARE) signaling pathway measured by Nrf2-dependant transcriptional activity (AID 720636; active = well fitted curve in the direction sought with a large enough effect in the repeat runs; an effect the other way counts as inactive or inconclusive;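 also: HepG2 cells with an ARE-driven luciferase reporter; % of control where 0% means no effect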). The procedure, abridged: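 Attachment 6 hr at 37 C, then compound versus DMSO vehicle for 16 hr in ARE-luc HepG2 cells (1% dialyzed FBS); luminescence recorded 30 min after ONE-Glo addition at room temperature.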

Sequence of Thyroid hormone receptor beta (Homo sapiens) (P10828 whole entry, looked up): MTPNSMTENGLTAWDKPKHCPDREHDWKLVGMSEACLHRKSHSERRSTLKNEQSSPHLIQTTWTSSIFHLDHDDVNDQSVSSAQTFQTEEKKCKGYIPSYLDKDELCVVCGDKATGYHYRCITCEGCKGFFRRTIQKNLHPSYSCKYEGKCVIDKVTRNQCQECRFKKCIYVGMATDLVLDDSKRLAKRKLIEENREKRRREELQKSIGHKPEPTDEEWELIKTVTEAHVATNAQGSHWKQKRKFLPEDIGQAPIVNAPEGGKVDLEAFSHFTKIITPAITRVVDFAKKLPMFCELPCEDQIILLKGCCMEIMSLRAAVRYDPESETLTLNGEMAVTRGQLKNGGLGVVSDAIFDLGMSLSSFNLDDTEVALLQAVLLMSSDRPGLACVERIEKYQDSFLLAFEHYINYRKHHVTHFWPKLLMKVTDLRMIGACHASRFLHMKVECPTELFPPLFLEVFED
Sequence of Estrogen receptor (Homo sapiens) (P03372 whole entry, looked up): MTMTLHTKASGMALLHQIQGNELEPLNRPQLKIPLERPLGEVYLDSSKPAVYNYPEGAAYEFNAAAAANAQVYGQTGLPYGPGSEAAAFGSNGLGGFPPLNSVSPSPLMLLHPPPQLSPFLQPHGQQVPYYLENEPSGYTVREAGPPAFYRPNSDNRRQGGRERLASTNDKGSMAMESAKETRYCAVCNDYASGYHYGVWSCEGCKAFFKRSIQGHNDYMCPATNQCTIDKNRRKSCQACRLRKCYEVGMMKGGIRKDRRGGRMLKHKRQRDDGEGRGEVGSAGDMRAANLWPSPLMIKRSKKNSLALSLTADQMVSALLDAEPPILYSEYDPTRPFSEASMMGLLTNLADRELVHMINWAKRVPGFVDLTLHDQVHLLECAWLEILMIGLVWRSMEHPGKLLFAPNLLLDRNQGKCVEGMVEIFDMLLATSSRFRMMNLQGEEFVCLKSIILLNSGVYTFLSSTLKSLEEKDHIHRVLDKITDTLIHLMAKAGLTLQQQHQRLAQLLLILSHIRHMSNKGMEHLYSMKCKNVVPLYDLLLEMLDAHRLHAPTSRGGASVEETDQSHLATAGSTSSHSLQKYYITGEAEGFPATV
Sequence of Glucocorticoid receptor (Homo sapiens) (P04150 whole entry, looked up): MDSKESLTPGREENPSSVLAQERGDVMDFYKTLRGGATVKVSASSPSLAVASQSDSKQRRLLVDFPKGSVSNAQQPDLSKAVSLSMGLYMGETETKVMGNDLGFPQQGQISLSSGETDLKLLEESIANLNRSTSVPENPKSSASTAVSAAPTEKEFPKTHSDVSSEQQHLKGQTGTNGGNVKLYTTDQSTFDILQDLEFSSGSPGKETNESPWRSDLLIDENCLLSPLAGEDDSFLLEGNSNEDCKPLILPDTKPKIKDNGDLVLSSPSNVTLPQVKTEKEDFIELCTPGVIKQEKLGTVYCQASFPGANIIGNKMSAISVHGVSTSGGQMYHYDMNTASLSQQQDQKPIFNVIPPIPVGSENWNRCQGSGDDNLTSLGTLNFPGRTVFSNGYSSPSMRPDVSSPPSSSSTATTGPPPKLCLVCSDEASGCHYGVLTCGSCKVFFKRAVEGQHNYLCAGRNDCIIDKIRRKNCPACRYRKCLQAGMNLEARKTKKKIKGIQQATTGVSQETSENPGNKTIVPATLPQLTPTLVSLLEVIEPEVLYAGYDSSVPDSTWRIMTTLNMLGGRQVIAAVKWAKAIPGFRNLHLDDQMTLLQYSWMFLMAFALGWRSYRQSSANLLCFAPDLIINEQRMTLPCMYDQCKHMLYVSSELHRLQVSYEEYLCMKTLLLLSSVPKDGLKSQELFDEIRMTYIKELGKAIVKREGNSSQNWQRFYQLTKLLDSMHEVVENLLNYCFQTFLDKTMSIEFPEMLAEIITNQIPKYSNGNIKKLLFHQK
Sequence of Peroxisome proliferator-activated receptor delta (Homo sapiens) (Q03181 whole entry, looked up): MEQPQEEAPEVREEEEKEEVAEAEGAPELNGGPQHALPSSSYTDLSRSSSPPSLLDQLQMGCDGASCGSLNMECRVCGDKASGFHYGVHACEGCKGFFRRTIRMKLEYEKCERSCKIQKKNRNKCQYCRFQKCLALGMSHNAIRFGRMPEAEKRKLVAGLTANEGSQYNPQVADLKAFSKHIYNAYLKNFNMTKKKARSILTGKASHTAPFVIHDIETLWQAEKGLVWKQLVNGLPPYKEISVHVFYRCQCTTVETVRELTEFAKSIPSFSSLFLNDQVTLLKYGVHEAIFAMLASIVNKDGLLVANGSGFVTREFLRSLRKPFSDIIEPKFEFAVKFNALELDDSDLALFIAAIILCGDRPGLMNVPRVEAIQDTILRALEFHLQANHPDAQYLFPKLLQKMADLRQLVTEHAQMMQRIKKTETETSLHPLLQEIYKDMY
Sequence of Retinoic acid receptor RXR-alpha (Homo sapiens) (P19793 whole entry, looked up): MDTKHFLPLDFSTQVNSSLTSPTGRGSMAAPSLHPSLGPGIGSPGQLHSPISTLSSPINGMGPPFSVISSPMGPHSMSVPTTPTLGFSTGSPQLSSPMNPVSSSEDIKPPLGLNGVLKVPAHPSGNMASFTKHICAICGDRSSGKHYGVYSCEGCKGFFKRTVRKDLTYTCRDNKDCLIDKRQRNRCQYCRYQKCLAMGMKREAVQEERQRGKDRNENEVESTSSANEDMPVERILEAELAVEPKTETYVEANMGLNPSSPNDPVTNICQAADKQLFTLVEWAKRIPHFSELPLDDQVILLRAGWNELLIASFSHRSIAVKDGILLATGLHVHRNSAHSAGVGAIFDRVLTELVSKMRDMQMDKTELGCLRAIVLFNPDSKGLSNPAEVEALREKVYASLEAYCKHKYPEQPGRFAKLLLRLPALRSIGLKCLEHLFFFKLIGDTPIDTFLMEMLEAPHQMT
Sequence of Peroxisome proliferator-activated receptor alpha (Homo sapiens) (Q07869 whole entry, looked up): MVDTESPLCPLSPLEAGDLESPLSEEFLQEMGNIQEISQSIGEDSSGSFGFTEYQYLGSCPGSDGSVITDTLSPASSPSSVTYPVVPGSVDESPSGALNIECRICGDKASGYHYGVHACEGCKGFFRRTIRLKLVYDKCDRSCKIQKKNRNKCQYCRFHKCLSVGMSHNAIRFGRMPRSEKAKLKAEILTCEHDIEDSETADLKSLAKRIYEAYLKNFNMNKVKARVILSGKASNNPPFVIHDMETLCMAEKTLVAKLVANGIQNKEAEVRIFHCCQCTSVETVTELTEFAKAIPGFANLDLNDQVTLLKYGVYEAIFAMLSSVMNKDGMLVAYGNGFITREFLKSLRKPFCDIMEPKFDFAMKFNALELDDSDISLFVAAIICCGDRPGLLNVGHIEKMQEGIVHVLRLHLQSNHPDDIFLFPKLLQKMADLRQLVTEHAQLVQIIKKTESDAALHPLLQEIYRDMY
Sequence of Nuclear receptor subfamily 1 group I member 2 (Rattus norvegicus) (Q9R1A7 whole entry, looked up): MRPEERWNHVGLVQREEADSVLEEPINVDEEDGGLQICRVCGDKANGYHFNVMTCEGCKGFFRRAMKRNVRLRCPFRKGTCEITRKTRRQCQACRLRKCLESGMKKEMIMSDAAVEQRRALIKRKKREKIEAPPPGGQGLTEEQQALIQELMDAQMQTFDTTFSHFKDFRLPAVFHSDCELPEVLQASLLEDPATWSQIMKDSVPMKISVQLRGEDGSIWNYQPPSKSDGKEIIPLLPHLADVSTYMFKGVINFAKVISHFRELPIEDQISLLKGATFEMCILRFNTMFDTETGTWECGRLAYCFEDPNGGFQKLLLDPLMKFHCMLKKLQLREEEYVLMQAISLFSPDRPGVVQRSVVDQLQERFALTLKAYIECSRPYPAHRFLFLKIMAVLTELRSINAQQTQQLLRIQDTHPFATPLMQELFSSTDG

Consider `CC(C)OC(=O)c1ccccc1C(=O)OC(C)C`, for which the Potency result in [1], in test [2], in [4], in test [6] and in test [13] was “inactive” each time. Moreover, the activation was -6.71% (inactive) in [3], -2.02% (inactive) in test [8] and 1.05% (inactive) in test [9]. Also, the max response was -10.4% in test [5]; -19.4% in test [7]; -0.635% (inactive) in [10]; 0.0901% (inactive) in [11]; -5.59% (inactive) in test [12]; 2.54% (inactive) in [14]. Also, the result in test [15] was inactive.
For `C/C=C/C=C/CCCCCCCO`, the Potency result in [1], in [2], in test [4], in [17], in test [6] and in test [18] was “inactive” in each case. The Potency entry in test [13] is “inactive”. Moreover, the activation in test [3] is -6.08% (inactive); in [8], -0.666% (inactive); in test [9], -1.79% (inactive). Besides, the max response in test [16] is 19.3%; in test [5] it was 11.1%; in [7], 19.5%; in test [19] it was -19.2% (inactive); in test [10], 0.881% (inactive); in test [11], -8.82% (inactive). In addition, the max response was -6.91% (inactive) in [12] and -0.307% (inactive) in [14]. Further, the call in test [15] was inactive.
With `CCCCOC(=O)c1ccccc1`, the Potency result in [1], in test [2], in test [4], in test [17], in [6] and in test [13] was “inactive” throughout. Besides, the activation in [3] was -8.22% (inactive); in test [8] it was 0.836% (inactive). The max response is 0.0882% in test [16]; -7.9% in test [5]; -1.79% in [7]; 3.76% (inactive) in test [19]; -1.04% (inactive) in [10]; 21.3% (inactive) in [11]. Moreover, the max response in test [12] was -6.32% (inactive); in test [14], -2.16% (inactive). In test [15], the compound was called inactive.
As to `C=Cc1ccccc1Br`, the Potency result in test [1], in [2], in test [4], in test [17], in test [6] and in test [18] was “inactive” in each case. Also, the Potency entry in [13] is “inactive”. Besides, the activation in [3] is -5.73% (inactive); in [8], -1.27% (inactive); in test [9], 1.62% (inactive). Besides, the max response was -10.1% in test [16]; -4.64% in test [5]; 1.9% in test [7]; -9.99% (inactive) in test [19]; 0.716% (inactive) in [10]; -11.1% (inactive) in test [11]. Moreover, the max response in test [12] is -11.7% (inactive); in test [14] it was -0.877% (inactive). The result in test [15] was inactive.
`N[C@@H]1[C@@H](O)[C@H](O)[C@@H](CO)O[C@H]1O`: the Potency entry in [1], in test [2], in [17], in [6], in test [18] and in test [20] was “inactive” each time. The Potency entry in test [13] is “inactive”. The max response is 8.04% in test [16]; -2.29% in test [5]; -16.6% in test [7]; 6.05% (inactive) in [19]; -1.62% (inactive) in [10]; -11.9% (inactive) in test [11]. Besides, the max response in test [12] is -8.29% (inactive); in [14] it was -3.38% (inactive). For the same compound, in test [9], the activation is 2.2% (inactive). Further, in test [15], the outcome was inactive.
For `COC(=O)c1c(Cl)nn(C)c1S(=O)(=O)NC(=O)Nc1nc(OC)cc(OC)n1`, the Potency entry in test [1], in [2], in test [4], in test [17], in [6] and in test [18] was “inactive” each time. The Potency result in [20] and in test [13] was “inactive” throughout. The activation in test [3] was -2.96% (inactive); in [8], -2.65% (inactive); in [9] it was -1.75% (inactive). Further, the max response is -24.6% in [16]; -3.44% in test [5]; -1.74% in [7]; -14.3% (inactive) in test [19]; 0.0687% (inactive) in [10]; -2.6% (inactive) in test [11]. Also, the results for the max response in test [12] and in test [14] were -3.18% (inactive) and 1.48% (inactive), respectively. Also, the call in test [15] was inactive.
